ATXN viability – Viability Counterscreen for Primary qHTS for Inhibitors of ATXN expression. S2 cells (HEK-293 line with an ATXN2-luciferase reporter) viability, CellTiter-Fluor protease fluorescence, 24 h. Potency, µM (series often up to 56.7 µM), actives largely listed as cytotoxic. actives 0.49% (n = 400,000). AID 651635, 2014; further: nearly all actives have a fitted effect of over 40% in size
HT1080-NT tox – qHTS for induction of synthetic lethality in tumor cells producing 2HG: qHTS for the HT-1080-NT fibrosarcoma cell line; HT-1080-NT fibrosarcoma viability, CellTiter-Glo ATP luminescence, 48 h; Potency, µM (doses to about 46.1 µM), for inactives: at the top dose activity, negative = less viability, usual class: cytotoxic; actives 1.6% (n = 360,000); AID 686970, 2013;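 further: NT is the 2HG producing partner of a matched IDH1 knockdown line; 0% = DMSO-treated cells and -100% = media-only wells without cells; nearly all actives have a fitted effect of over 55% in size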
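Luminescent CellTiter-Glo readout after 48 hours of compound exposure at 37 degrees C defined viability of HT-1080-NT cells. Activity was normalized to DMSO wells and cell-free media wells; concentration-response curves were fitted and assigned curve classes.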
KB-3-1 cytotox – qHTS assay for MDR1-selective chemotherapeutics: Primary screen using the parental adenocarcinoma cell KB-3-1; KB-3-1 viability, CellTiter-Glo ATP luminescence, 72 h; Potency, µM (highest dose often 46.1 µM), most hits filed as cytotoxic; actives 1.4% (n = 400,000); AID 1347075, 2019; further: on the % scale 0 is the no-effect control and ±100 the full control effect; nearly all actives have a fitted effect of over 60% in size
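Cytotoxicity in the drug-sensitive parental line KB-3-1 was scored as loss of CellTiter-Glo luminescence following 72 h incubation with compound. Values come from curve fitting of normalized concentration-response data.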
KB-V1 MDR tox – qHTS assay for MDR1-selective chemotherapeutics: Primary screen using the drug-selected MDR subline cells KB-V1. Potency, µM (top dose mostly 46.1 µM), hits mostly cytotoxic. KB-V1 MDR cells viability, CellTiter-Glo, 72 h. actives 3.4% (n = 400,000); further: on the % scale 0 is the no-effect control and ±100 the full control effect; nearly all actives have a fitted effect of over 60% in size
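qHTS viability screen in drug-selected KB-V1 MDR cells: 72 h compound treatment at 37 degrees C, ATP luminescence end point.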
ATXN2 expr inh – Primary qHTS for Inhibitors of ATXN expression. actives 0.72% (n = 360,000). HEK-293 ATXN2-luciferase reporter, luminescence, 24 h. Potency, µM (highest dose often 57 µM), inactives show at the top dose activity change, negative = inhibition, actives largely listed as inhibitors; further: on the % scale 0 is the no-effect control and ±100 the full control effect; nearly all actives have a fitted effect of over 55% in size
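qHTS (up to 57 uM final) was run with 24 h compound exposure of reporter cells at 37 °C. Each well was multiplexed: SteadyGlo luminescence measured ATXN2-luciferase expression after a fluorogenic Gly-Phe-AFC viability readout (25 uM final).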
HT1080 IDH1KD tx – qHTS for induction of synthetic lethality in tumor cells producing 2HG: qHTS for the HT-1080-IDH1KD cell line; HT-1080 IDH1 knockdown viability, ATP luminescence, 48 h; actives 2% (n = 360,000); Potency, µM (highest dose often 46.1 µM), inactives show at the top dose activity, negative = toxicity, most hits filed as cytotoxic;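 further: 0% = DMSO wells and -100% = cell-free medium wells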
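Knockdown cells (IDH1KD HT-1080) received compounds 2 h after plating at 750 cells/well and were kept 48 h at 37 °C in 5% FBS RPMI. A CellTiter-Glo luminescence read gave % activity for curve fitting.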
An asterisk follows results filed as active; i = inactive; ? = inconclusive; · = no result shown. The list is not random: actives were taken first. Their share in the collection is about 6.2%. The call rests on the fitted dose curve; in most records, active means well fitted curve in the direction sought with a large enough effect; inconclusive means small, poorly fitted or top-dose-only effect, or another doubt; inactive means no such curve, though single readings can be large; an effect the other way counts as inactive or inconclusive. Potency means the concentration at half of the fitted maximal effect.

SMILES | ATXN viability | HT1080-NT tox | KB-3-1 cytotox | KB-V1 MDR tox | ATXN2 expr inh | HT1080 IDH1KD tx
CCOc1ccccc1OCCC(=O)OCC(=O)Nc1c(C)cc(C)cc1C | i | -1% | i | i | 7% | -1%
CCC(=O)N1Cc2cc(C(=O)NCC(F)(F)F)nc(-c3cccc(-c4cncnc4)c3)c2[C@@H]1CCO | i | -25% | ? | i | -7% | ?
CCOC(=O)c1c(NC(C)=O)sc2c1CCC(C=NCCCN(CC)CC)=C2Sc1ccccc1 | · | ? | ? | 16µM* | ? | ?
CC(=O)c1ccc(-n2c(=O)[nH]c(=O)c3c(N)c(C(=O)c4ccc(Cl)cc4)sc32)cc1 | i | 21µM* | i | i | -16% | 23µM*
COc1ccc(-c2cc(-c3ccccc3)nc(N3CCCC3)n2)cc1OC | i | 4% | i | 8.2µM* | -2% | -26%
CCN(CC)c1ccc(/C=C/C2=C3C=CC=CC3NC=C2)cc1 (centres undefined) | · | · | ? | i | · | ·
COc1ccccc1N1CCN(C(=O)c2cc3ccc4ccc(C)[nH]c4c3n2)CC1 | i | · | i | ? | ? | ·
COCC1CCCN(Cc2ccc3c(c2)CN(C(=O)c2cn4ccc(C)cc4n2)CCO3)C1 (centres undefined) | i | · | · | · | · | ·
COc1ccc(Cc2nc3ccc(C(=O)NCCCN4CCN(C)CC4)cc3o2)cc1 | · | · | i | i | · | ·
Cn1nnnc1SCC(=O)c1ccc(Br)s1 | i | 0% | i | i | 4% | 11%
CC1CCCCN1C(=O)c1ccc(OC2CCN(S(=O)(=O)N(C)C)CC2)cc1 (centres undefined) | i | -17% | i | 23µM* | 23% | ?
NS(=O)(=O)c1ccc(N=Nc2nc3[nH]cnc(=S)c3[nH]2)cc1 | · | · | 1.2µM* | 1.2µM* | · | ·
COc1ccc2nc(NC(=O)Nc3ccccc3OC)sc2c1 | i | ? | 5.2µM* | 4.6µM* | 32% | ?
Cc1cccc(/C=N/Nc2ccc3ccccc3n2)c1 | i | -6% | i | i | · | -3%
CNC(=S)N/N=C/c1ccc(-c2cccc(C(=O)O)c2)o1 | i | ? | 15µM* | 21µM* | 40% | ?
O=C1CN(C(=O)CSc2nnnn2-c2ccc(Cl)cc2)c2ccccc2N1 | i | 5% | i | 16µM* | -2% | 2%
Cc1ccc(S(=O)(=O)N2CCCC(c3nc(-c4ccc(C)o4)no3)C2)cc1 (centres undefined) | i | -19% | i | i | -13% | -2%
O=c1c2ccccc2nc2c3ccccc3cnn12 | i | 13% | i | i | 12% | 5%
Cc1cc(=O)oc2cc(OCC(=O)N3c4ccccc4CC3C)ccc12 (centres undefined) | ? | 2.6µM* | 2.9µM* | 2.6µM* | 7% | 2.6µM*
Cc1c(Cn2c(C)nc3c(C(=O)O)cc(N4CCOCC4)cc32)cccc1C(F)(F)F | · | · | · | · | -5% | ·
COc1nc(OC)nc(N2CCC(C(=O)NC3CC3)CC2)n1 | i | 14% | i | i | -3% | 4%
